For one compound, inhibition results are on record in ChEMBL document CHEMBL1961873, “Compounds: GSK PKIS; Assays: Nanosyn kinase panel” (2012).

Assay [1] concerns the target Protein kinase C gamma type (Homo sapiens) (UniProt P05129). The following applies: at 1 µM.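 Also: each value is an averaged percent inhibition of the enzyme.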
Assay [2] deals with T1, Protein kinase C iota type (Homo sapiens) (UniProt P41743).
T1 sequence (whole entry): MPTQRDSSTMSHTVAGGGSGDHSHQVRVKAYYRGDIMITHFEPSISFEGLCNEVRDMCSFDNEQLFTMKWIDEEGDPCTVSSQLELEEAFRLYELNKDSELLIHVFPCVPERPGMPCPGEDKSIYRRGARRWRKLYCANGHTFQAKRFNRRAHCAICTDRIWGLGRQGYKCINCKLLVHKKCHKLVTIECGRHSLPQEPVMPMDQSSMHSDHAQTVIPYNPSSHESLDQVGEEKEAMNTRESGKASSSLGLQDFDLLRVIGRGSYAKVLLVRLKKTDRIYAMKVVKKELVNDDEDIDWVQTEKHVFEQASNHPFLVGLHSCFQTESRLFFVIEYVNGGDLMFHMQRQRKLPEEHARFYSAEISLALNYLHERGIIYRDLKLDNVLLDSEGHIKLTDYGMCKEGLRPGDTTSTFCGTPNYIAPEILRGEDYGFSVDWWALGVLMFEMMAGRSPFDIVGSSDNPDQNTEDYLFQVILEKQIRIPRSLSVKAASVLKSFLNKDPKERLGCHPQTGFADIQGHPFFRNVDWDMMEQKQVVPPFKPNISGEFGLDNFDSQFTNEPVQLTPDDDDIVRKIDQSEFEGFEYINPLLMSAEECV
The settings on record: at 0.1 µM.

The target in assay [3] is T1, Protein kinase C iota type (Homo sapiens). The settings on record: at 1 µM.
The target of assay [4] is Protein kinase C theta type (Homo sapiens) (UniProt Q04759). The following applies: at 0.1 µM.
Chain of Protein kinase C theta type (Homo sapiens) (Q04759 whole entry, looked up): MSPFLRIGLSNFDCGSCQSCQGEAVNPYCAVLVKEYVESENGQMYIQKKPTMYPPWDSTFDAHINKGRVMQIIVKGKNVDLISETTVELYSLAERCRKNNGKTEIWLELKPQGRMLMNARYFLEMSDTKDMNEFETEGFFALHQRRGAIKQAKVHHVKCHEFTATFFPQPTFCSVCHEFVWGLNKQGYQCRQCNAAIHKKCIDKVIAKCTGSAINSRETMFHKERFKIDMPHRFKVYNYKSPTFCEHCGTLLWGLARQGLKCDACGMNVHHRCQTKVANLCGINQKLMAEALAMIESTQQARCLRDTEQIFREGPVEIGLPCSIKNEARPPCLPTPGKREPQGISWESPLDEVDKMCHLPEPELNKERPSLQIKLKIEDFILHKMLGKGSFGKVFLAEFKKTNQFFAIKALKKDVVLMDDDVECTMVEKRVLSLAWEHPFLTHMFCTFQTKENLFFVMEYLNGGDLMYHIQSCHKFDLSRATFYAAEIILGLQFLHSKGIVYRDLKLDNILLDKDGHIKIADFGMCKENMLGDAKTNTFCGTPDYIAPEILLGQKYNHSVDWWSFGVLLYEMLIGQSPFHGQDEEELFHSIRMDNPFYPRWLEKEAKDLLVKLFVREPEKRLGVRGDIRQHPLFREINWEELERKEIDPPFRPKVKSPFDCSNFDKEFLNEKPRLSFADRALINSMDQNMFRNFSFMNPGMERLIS
Assay [5] has the same target. The settings on record: at 1 µM.
Assay [6] has as its target Protein kinase C beta type (Homo sapiens) (UniProt P05771). The settings on record: at 0.1 µM.
Assay [7] shares this target. The settings on record: at 1 µM.
Assay [8] concerns the target T2, Serine/threonine-protein kinase D1 (Homo sapiens) (UniProt Q15139).
T2 sequence (whole entry): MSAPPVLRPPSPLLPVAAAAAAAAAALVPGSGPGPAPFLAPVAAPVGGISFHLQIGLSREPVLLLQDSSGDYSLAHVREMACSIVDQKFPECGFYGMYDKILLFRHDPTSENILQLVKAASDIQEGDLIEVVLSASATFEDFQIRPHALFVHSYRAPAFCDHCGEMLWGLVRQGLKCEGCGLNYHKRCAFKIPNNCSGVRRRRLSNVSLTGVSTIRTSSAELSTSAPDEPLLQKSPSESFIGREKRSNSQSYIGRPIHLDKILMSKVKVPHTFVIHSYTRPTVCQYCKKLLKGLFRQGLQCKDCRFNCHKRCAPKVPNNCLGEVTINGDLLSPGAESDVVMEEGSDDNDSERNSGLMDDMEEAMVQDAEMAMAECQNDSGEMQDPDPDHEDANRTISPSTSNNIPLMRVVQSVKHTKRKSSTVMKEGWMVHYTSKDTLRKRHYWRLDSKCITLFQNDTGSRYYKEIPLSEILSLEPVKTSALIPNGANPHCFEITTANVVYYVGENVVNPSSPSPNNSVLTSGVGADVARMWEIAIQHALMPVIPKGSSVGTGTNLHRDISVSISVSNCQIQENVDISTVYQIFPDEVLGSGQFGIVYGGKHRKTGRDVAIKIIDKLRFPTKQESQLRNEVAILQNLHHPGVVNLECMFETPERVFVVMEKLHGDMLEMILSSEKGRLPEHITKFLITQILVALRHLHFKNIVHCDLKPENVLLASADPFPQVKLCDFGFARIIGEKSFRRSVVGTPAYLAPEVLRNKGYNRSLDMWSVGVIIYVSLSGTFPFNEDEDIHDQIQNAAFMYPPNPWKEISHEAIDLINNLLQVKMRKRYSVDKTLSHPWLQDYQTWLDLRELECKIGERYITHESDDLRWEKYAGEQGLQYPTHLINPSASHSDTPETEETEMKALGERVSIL
The settings on record: at 0.1 µM.

The target in assay [9] is T2, Serine/threonine-protein kinase D1 (Homo sapiens). The following applies: at 1 µM.
The target in assay [10] is T3, Serine/threonine-protein kinase D2 (Homo sapiens) (UniProt Q9BZL6).
T3 sequence (whole entry): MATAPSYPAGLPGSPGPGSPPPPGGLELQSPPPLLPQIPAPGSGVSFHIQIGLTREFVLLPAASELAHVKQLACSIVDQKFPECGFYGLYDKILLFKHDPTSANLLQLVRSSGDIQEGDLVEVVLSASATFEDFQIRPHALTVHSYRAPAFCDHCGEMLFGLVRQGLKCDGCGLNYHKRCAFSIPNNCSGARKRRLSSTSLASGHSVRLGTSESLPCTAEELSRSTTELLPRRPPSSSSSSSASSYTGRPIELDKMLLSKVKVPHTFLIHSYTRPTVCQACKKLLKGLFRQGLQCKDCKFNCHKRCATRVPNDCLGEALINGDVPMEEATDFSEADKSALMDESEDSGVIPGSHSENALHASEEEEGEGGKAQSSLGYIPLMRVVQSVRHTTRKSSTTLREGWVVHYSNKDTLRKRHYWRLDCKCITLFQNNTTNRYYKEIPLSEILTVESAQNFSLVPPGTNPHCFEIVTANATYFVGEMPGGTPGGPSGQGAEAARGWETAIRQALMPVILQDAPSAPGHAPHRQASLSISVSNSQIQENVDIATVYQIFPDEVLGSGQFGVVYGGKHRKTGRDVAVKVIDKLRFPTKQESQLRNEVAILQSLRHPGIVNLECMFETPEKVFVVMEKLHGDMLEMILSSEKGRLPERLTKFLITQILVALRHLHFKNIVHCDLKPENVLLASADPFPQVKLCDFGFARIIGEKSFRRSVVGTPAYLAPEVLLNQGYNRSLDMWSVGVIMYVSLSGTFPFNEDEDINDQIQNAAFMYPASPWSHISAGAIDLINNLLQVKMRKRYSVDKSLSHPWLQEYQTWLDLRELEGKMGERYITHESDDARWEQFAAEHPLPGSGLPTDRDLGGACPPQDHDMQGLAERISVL
The following applies: at 0.1 µM.

For assay [11], the target named is T3, Serine/threonine-protein kinase D2 (Homo sapiens). The following applies: at 1 µM.
The target in assay [12] is T4, Serine/threonine-protein kinase D3 (Homo sapiens) (UniProt O94806).
T4 sequence (whole entry): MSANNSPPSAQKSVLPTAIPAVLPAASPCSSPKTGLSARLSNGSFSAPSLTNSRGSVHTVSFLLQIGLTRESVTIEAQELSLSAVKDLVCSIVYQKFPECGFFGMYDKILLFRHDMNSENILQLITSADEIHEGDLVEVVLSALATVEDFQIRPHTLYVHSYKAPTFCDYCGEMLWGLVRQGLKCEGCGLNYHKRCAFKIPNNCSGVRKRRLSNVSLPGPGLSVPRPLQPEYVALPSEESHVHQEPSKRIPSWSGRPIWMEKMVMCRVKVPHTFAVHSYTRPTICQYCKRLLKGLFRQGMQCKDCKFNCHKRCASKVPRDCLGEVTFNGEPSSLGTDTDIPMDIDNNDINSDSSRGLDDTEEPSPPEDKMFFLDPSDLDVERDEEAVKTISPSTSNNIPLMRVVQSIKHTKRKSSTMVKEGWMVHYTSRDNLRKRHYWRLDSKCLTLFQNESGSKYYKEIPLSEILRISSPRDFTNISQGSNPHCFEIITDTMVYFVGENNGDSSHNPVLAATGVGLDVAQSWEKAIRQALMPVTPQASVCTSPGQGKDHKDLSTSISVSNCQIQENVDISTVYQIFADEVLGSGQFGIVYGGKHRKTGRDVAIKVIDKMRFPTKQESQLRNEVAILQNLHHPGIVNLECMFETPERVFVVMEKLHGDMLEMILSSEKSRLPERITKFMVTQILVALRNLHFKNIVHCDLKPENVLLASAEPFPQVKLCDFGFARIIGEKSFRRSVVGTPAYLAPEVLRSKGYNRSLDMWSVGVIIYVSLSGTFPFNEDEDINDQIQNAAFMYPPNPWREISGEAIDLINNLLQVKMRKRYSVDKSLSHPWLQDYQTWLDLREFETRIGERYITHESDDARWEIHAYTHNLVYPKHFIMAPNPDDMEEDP
The settings on record: at 0.1 µM.

Assay [13] deals with T4, Serine/threonine-protein kinase D3 (Homo sapiens). The following applies: at 1 µM.
Assay [14] has as its target T5, cGMP-dependent protein kinase 1 (Homo sapiens) (UniProt Q13976).
T5 sequence (whole entry): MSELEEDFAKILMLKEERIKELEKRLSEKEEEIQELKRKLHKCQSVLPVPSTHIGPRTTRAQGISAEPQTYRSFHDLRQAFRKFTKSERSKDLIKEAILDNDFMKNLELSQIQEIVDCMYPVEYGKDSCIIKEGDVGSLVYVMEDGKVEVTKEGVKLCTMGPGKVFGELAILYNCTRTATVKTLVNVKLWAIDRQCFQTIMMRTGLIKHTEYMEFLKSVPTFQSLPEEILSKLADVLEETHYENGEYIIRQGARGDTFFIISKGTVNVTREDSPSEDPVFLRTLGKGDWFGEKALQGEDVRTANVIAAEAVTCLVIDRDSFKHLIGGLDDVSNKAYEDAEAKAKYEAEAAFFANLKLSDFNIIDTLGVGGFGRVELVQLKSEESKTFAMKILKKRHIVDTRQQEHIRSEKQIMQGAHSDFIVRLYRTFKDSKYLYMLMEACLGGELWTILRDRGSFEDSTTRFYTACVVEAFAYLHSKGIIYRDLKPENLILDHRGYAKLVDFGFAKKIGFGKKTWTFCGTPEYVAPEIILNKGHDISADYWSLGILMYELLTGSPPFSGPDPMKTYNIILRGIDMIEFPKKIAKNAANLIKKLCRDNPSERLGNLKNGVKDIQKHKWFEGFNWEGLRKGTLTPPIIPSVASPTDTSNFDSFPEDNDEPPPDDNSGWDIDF
The following applies: at 0.1 µM.

Assay [15] deals with T5, cGMP-dependent protein kinase 1 (Homo sapiens). The settings on record: at 1 µM.
For assay [16], the target named is T6, cGMP-dependent protein kinase 2 (Homo sapiens) (UniProt Q13237).
T6 sequence (whole entry): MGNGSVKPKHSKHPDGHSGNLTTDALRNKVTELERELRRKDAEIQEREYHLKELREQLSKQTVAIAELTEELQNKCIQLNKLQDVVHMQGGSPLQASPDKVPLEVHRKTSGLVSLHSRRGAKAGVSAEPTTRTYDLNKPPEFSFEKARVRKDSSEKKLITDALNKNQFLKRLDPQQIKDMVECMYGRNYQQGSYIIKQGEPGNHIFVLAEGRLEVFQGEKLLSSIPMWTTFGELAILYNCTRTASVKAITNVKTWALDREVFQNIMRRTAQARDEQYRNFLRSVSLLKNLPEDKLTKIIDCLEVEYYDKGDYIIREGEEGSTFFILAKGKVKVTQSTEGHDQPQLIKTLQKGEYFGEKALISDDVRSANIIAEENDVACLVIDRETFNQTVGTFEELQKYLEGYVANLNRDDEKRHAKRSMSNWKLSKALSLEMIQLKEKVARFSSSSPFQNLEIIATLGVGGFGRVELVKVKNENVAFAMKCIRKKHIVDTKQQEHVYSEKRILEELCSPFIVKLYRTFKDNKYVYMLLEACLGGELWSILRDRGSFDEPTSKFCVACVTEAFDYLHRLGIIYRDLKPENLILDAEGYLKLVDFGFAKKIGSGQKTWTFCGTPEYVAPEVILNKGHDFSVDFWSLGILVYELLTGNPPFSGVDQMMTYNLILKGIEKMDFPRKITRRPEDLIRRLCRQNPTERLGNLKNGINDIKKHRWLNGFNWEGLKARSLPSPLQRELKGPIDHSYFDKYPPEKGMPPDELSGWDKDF
The settings on record: at 0.1 µM.

Assay [17] addresses T6, cGMP-dependent protein kinase 2 (Homo sapiens). The settings on record: at 1 µM.
The target of assay [18] is T7, cAMP-dependent protein kinase catalytic subunit PRKX (Homo sapiens) (UniProt P51817).
T7 sequence (whole entry): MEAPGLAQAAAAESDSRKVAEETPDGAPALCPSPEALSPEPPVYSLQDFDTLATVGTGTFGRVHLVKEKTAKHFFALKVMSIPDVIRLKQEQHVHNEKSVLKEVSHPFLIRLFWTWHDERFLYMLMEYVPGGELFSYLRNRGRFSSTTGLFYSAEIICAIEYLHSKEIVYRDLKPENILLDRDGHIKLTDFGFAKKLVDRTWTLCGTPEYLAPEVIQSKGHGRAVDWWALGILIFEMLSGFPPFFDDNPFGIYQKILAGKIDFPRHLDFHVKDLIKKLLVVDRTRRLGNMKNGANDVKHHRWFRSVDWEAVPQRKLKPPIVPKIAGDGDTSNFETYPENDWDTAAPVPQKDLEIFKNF
The settings on record: at 0.1 µM.

The target in assay [19] is T7, cAMP-dependent protein kinase catalytic subunit PRKX (Homo sapiens). The settings on record: at 1 µM.
The target in assay [20] is Rho-associated protein kinase 1 (Homo sapiens) (UniProt Q13464). The following applies: at 0.1 µM.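 Also: values are mean percent inhibition of ROCK1.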
Chain of Rho-associated protein kinase 1 (Homo sapiens) (Q13464 2-1354 limits assumed): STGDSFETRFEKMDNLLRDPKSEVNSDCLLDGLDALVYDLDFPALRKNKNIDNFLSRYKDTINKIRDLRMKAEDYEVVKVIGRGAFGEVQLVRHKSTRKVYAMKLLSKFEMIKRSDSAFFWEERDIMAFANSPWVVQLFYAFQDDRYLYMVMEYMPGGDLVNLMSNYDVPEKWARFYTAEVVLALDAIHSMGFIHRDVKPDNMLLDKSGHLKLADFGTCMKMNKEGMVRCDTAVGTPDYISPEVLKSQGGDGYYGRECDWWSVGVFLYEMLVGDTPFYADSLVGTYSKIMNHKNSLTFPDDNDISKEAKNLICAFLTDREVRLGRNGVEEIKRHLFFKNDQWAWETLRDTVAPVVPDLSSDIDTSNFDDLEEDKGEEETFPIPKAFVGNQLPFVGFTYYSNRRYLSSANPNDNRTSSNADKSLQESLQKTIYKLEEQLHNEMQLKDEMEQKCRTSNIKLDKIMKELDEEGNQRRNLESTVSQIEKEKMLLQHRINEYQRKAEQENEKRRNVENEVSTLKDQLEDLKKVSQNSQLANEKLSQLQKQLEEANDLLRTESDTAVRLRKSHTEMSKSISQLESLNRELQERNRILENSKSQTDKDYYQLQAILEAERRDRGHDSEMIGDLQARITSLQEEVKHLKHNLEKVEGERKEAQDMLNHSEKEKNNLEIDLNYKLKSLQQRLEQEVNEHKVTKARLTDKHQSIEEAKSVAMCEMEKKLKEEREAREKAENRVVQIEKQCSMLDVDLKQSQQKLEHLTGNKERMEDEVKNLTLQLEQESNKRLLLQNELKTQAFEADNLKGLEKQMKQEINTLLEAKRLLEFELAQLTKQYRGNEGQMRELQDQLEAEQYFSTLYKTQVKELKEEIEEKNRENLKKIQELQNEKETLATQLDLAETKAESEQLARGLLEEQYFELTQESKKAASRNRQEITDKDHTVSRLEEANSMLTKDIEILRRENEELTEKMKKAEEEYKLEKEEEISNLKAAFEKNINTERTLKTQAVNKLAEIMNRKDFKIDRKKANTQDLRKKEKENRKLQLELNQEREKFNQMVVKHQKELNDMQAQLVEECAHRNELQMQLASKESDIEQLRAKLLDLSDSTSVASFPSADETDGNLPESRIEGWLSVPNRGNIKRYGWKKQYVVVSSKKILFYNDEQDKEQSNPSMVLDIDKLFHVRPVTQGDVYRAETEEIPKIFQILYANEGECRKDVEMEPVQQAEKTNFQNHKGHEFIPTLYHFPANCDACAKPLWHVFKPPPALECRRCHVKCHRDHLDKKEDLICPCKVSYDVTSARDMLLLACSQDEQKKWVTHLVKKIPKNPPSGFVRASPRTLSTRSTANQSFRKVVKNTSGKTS

Chain of Protein kinase C beta type (Homo sapiens) (P05771 2-671 limits assumed): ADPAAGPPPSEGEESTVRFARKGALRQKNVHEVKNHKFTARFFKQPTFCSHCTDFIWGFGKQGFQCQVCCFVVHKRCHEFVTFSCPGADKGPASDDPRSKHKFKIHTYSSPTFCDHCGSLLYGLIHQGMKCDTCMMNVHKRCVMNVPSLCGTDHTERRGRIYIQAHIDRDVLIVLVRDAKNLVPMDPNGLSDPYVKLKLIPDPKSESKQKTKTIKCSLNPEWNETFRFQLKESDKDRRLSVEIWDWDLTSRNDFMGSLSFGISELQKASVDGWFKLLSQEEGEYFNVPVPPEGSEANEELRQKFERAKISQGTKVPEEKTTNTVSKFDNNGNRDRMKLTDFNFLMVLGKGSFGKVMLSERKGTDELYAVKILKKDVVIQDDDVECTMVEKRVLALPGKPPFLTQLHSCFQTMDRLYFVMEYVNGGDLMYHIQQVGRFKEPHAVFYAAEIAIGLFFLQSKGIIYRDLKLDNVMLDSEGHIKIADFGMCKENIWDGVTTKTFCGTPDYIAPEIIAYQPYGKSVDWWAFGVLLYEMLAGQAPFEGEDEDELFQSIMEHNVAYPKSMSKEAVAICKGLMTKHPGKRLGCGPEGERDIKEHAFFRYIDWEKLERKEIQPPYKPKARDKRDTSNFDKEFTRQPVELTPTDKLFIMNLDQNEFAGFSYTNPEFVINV

`NC(=O)c1sc(-n2cnc3ccc(C(F)(F)F)cc32)cc1OCc1ccccc1Br`: the inhibition came out at 3.75% in assay [1]; 0.8% in [2]; 0.82% in assay [3]; 1.63% in assay [4]; 2.57% in assay [5]; 1.28% in assay [6]. Further, the inhibition in assay [7] came to 1.31%; in assay [8], 2.72%; in [9], 3.86%; in [10], 3.59%; in [11], 4.08%; in [12] it was 4.03%. Also, the inhibition in [13] was 3.94%; in assay [14], 3.55%; in assay [15], 8.39%; in assay [16], 2.01%; in assay [17], 5.42%; in [18] it was 3.81%. For the same compound, the inhibition in assay [19] was 8.33%; in assay [20], 0.45%.

A word on the inhibition: it is the change of the read-out against control, counted positive when it falls. Read a high inhibition as strong suppression.
